Data on 17 compounds can be found in PubChem BioAssay AID1508637 (National Center for Advancing Translational Sciences (NCATS), 2021).

Records with an inconclusive call do not appear. The source made the active and inactive calls. Calls follow the shape of the dose curve; as a rule, active = well fitted inhibition curve with a large enough effect; inconclusive = small, poorly fitted or top-dose-only effect; inactive = flat fitted curve, though single readings scatter. Starred links: 1 amine or outer side, 2 acyl side, 3 side chain; linkers in the order of their positions; H or OH if unused. Positions of bridges follow the written chain, without caps; N, C: chain ends. Non-standard residues stand in square brackets, D forms with d. Residues, ends and D or L forms follow the SMILES beside them. Chains are numbered I, II in the order given. ξ: configuration not given here. Actinocin(9to1) = Cc1c2oc3c(C)ccc(C(=O)[*:1])c3nc-2c(C(=O)[*:2])c(N)c1=O; ξNMeV = CNC(C(=O)O)C(C)C; ξV = CC(C)C(N)C(=O)O; Sar = CNCC(=O)O

A short description of the experiment: qHTS for characterization and localization of zebrafish homologs of the human ABCB1 multidrug transporter: empty vector transfected cells. The settings on record: empty vector transfected control cells, CellTiter-Glo luminescence viability, 72 h; series mostly up to 46.1 µM. An excerpt:
The zebrafish has emerged as a potential model to study the blood-brain barrier (BBB) given its similarities with mammalian systems. However, little information has been available with regard to homologous ATP-binding cassette transporters expressed at the zebrafish BBB. Two transporters that are highly expressed at the human BBB are P-glycoprotein (P-gp, encoded by the ABCB1 gene) and ABCG2 (encoded by the ABCG2 gene). In this study, we focus on characterization of P-gp homologs in the zebrafish, which has two genes that are homologous to human ABCB1 - abcb4 and abcb5. We generated stably-transfected cell lines to determine their substrate specificities. […] Zebrafish abcb4 also colocalized with claudin 5 expression in brain endothelial cells.
A high-throughput screen was performed as previously described on empty vector transfected cells, P-gp-overexpressing MDR-19 cells and cells transfected with full-length zebrafish abcb4 (ZF Abcb4) or abcb5 (ZF Abcb5). Briefly, cells were plated into 1536-well plates at a density of 500 cells/well in 5 uL media. P-gp substrate compounds (approximately 90) selected from our previous study were then added at varying concentrations using a 1536-head pin tool (Kalypsis, San Diego, CA) and plates were incubated at 37C in 5% CO2 for 72 h. CellTiter-Glo reagent (Promega) was dispensed into the wells, incubated for 5 min and luminescence was read on a ViewLux instrument (Perkin-Elmer).
Cytotoxic compounds were defined as those that yielded a curve class of -1.1, -1.2, -2.1, -2.2, -2.3, or -2.4, a maximum response of >50% and an AC50 of < 10 uM. All compounds from screening analysis were tested in Vector (empty vector control), MDR-19 (P-gp overexpressing), zebrafish abcb4 (ZF Abcb4) and abcb5 (ZF Abcb5) expression cell lines.
1. Tobie D Lee, Olivia W Lee, Kyle R Brimacombe, Lu Chen, Rajarshi Guha, Sabrina Lusvarghi, Bethilehem G Tebase, Carleen Klumpp-Thomas, Robert W Robey, Suresh V Ambudkar, Min Shen, Michael M Gottesman, Matthew D Hall. A High-Throughput Screen of a Library of Therapeutics Identifies Cytotoxic Substrates of P-glycoprotein. Mol Pharmacol. 2019, Nov;96(5):629-640.
For orientation: In qHTS, concentration-response curves come from the screen itself.
As for `CC(=O)O[C@@H]1C[C@H](O)[C@@]23CO[C@@H](O)C1(C)[C@@H]2C[C@@H](O)[C@]1(C)[C@@H]3C(=O)[C@H](OC(C)=O)[C@@]2(C)[C@H](c3ccoc3)C[C@H]3O[C@]321`, the Potency is 93.5 nM (active).

As for `NC(=O)Nc1cc(-c2cccc(F)c2)sc1C(=O)N[C@H]1CCCNC1`, the Potency was 590 nM (active).

With `C[C@@H]1O[C@@H](O[C@H]2[C@H](O)[C@@H](O)[C@H](O[C@H]3[C@H](O[C@H]4CC[C@@]5(C)C(=CC[C@@H]6C5CC[C@]5(C)[C@@H]7[C@H](C[C@@H]65)O[C@]5(CC[C@@](C)(CO[C@@H]6O[C@H](CO)[C@@H](O)[C@H](O)[C@H]6O)O5)[C@H]7C)C4)O[C@H](CO)[C@@H](O)[C@@H]3O)O[C@@H]2CO)[C@H](O)[C@H](O)[C@H]1O` (some centres not stated), the Potency is 353 nM (active).

In the case of `CC[C@@H]1C(=O)N(C)c2cnc(Nc3ccc(C(=O)NC4CCC(N5CCN(CC6CC6)CC5)CC4)cc3OC)nc2N1C(C)C` (some centres not stated), the Potency is 52.6 nM (active).

Regarding `CCn1c(-c2nonc2N)nc2c(C#CC(C)(C)O)ncc(OC[C@H]3CCCNC3)c21`, the Potency was 1180 nM (active).

On to `CN(C)c1ccc(C(=C2C=CC(=[N+](C)C)C=C2)c2ccc(N(C)C)cc2)cc1`, for which the Potency is 590 nM (active).

As for `CN(C)C1CCN(C(=O)c2ccc(NC(=O)Nc3ccc(-c4nc(N5CCOCC5)nc(N5CCOCC5)n4)cc3)cc2)CC1`, the Potency is 469 nM (active).

Take `CC(C)C[C@H](NC(=O)[C@@H](NC(=O)c1cccc(-c2ccccc2)n1)[C@@H](C)O)B(O)O`: the Potency is 74.3 nM (active).

Regarding `CN(C)C1CCN(C(=O)c2ccc(NC(=O)Nc3nc(N4CCOCC4)nc(N4CCOCC4)n3)cc2)CC1`, the Potency was 469 nM (active).

Take `NC(=O)Nc1cc(-c2ccc(CN3CCOCC3)c(F)c2)sc1C(=O)N[C@H]1CCCNC1`: the Potency is 469 nM (active).

Consider `CC(NCc1ccc2c(c1)nc(NC(=O)c1ccc(-c3cn[nH]c3)s1)n2CC(C)(C)O)C(C)(C)C` (configuration not stated), for which the Potency is 332 nM (active).

Turning to `CC[n+]1c(-c2ccccc2)c2cc(N)ccc2c2ccc(N)cc21`, the Potency is 332 nM (active).

For `CCS(=O)(=O)c1cccc(-c2cc(C(=O)NC3CCN(C)CC3)c(C)c3[nH]c4ncc(C)cc4c23)c1`, the Potency was 2350 nM (active).

On to `CC[C@@]1([C@@H]2O[C@@H]([C@H]3O[C@@](O)(CO)[C@H](C)C[C@@H]3C)C[C@@H]2C)CC[C@H]([C@]2(C)CC[C@]3(C[C@H](O)[C@@H](C)[C@@H]([C@@H](C)[C@@H](OC)[C@H](C)C(=O)O)O3)O2)O1`, for which the Potency is 148 nM (active).

Regarding `C=CCNC1=C2CC(C)CC(OC)C(O)C(C)/C=C(\C)C(OC(N)=O)C(OC)/C=C/C=C(\C)C(=O)NC(=CC1=O)C2=O` (configuration not stated), the Potency is 1480 nM (active).

For the compound `Cn1cc(-c2[nH]c3cc(NC(=O)[C@H](N)C4CCCCC4)cc4c3c2C=NNC4=O)cn1`, the Potency was 418 nM (active).

For `Cc1c2oc3c(C)ccc(C(=O)N[C@@H]4C(=O)NC(C(C)C)C(=O)N5CCC[C@H]5C(=O)N(C)CC(=O)N(C)C(C(C)C)C(=O)O[C@@H]4C)c3nc-2c(C(=O)N[C@@H]2C(=O)NC(C(C)C)C(=O)N3CCC[C@H]3C(=O)N(C)CC(=O)N(C)C(C(C)C)C(=O)O[C@@H]2C)c(N)c1=O` (some centres not stated) (I: T[ξV]P[Sar][ξNMeV] / II: T[ξV]P[Sar][ξNMeV]; ester I:1-I:C, II:1-II:C; linker I:N-II:N via Actinocin(9to1)), the Potency was 7.4 nM (active).
